# Where “and” joins values, the source holds several entries; their conditions need not be identical. Identical values can stand only once. Counter-ions that a name gives are not always drawn.
# Test system: HeLa
# Experiment: MALAT1 nuclear FISH intensity, robust Z-score vs DMSO; higher = more nuclear MALAT1 lncRNA, active = -3 or less
# Details: 10 µM; 6 h
# 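Further: High-content confocal imaging of branched-DNA amplified FISH in 384-well plates, Hoechst-defined nuclei, score is well value minus plate DMSO median over DMSO robust SD, four wells per compound.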
row,Structure (SMILES),MALAT1 nuclear FISH intensity
1,O=C1NC(=O)C(c2ccccc2[N+](=O)[O-])=C1Nc1ccc(O)c(Cl)c1,-1.18 (inactive)
2,CCOC(=O)O[C@]1(C(=O)OCCl)CC[C@H]2[C@@H]3CCC4=CC(=O)C=C[C@]4(C)[C@H]3[C@@H](O)C[C@@]21C [Loteprednol Etabonate],1.33 (inactive)
3,COc1c(C)c2c(c(O)c1C/C=C(\C)CCC(=O)O)C(=O)OC2 [Mycophenolic Acid],0.379 (inactive)
4,C[C@@H](N)[C@H]1CC[C@H](C(=O)Nc2ccncc2)CC1,-2.88 (inactive) and -3.24 (active)
5,CN[C@H]1CC[C@@H](c2ccc(Cl)c(Cl)c2)c2ccccc21 [Sertraline hydrochloride],-1.48 (inactive)
6,Nc1nc(Cl)nc2c1ncn2[C@@H]1O[C@H](CO)[C@@H](O)[C@@H]1F [Clofarabine],0.00504 (inactive)
7,Oc1ccc(-c2nc(-c3ccc(F)cc3)c(-c3ccncc3)[nH]2)cc1,-0.672 (inactive) and -1.03 (inactive)
8,C=CC1=C(C(=O)O)N2C(=O)[C@@H](NC(=O)/C(=N\O)c3csc(N)n3)[C@H]2SC1 [Cefdinir],-0.0396 (inactive)
9,CC(C)C[C@@H](C=O)NC(=O)[C@H](CC(C)C)NC(=O)[C@H](CC(C)C)NC(=O)OCc1ccccc1,1.03 (inactive) and 5.91 (inactive)
10,CN(C)CCCn1cc(C2=C(c3c[nH]c4ccccc34)C(=O)NC2=O)c2ccccc21,-0.278 (inactive) and -2.74 (inactive)
11,COc1cc(C(C)=O)ccc1OCCCN1CCC(c2noc3cc(F)ccc23)CC1 [Iloperidone],-0.486 (inactive)
12,CC(/C=C/C(=O)NO)=C\[C@@H](C)C(=O)c1ccc(N(C)C)cc1 [Trichostatin A],3.72 (inactive)
13,CC(C)[C@H](N)C(=O)OCCOCn1cnc2c(=O)nc(N)[nH]c21,-0.349 (inactive)
14,CN1CCN(CCCN2c3ccccc3Sc3ccc(C(F)(F)F)cc32)CC1 [Trifluoperazine dihydrochloride],1.38 (inactive)
15,CNC[C@H](O)c1cccc(O)c1 [Phenylephrine],1.34 (inactive)
16,O=C(Nc1ccccc1)c1cc([N+](=O)[O-])ccc1Cl,-1.22 (inactive) and -0.08 (inactive)
17,CC(/C=C/C(=O)NO)=C\[C@@H](C)C(=O)c1ccc(N(C)C)cc1 [Trichostatin-A],0.794 (inactive)
18,Oc1c2ccccc2c2c3c(cccc13)N=N2,-1.29 (inactive) and -0.582 (inactive)
19,O=C(O)CC[C@H]1CC[C@@](c2cc(F)ccc2F)(S(=O)(=O)c2ccc(Cl)cc2)CC1,-1.02 (inactive)
20,O=C(NCCCCCCNC(=O)ON=C1CCCCC1)ON=C1CCCCC1,-1.01 (inactive) and -1.36 (inactive)
21,CNCCCC12CCC(c3ccccc31)c1ccccc12,-0.734 (inactive)
22,CCCOc1ccc(C(=O)OCCN(CC)CC)cc1N,0.714 (inactive)
23,NC[C@H](O)c1ccc(O)c(O)c1 [Norepinephrine Bitartrate Monohydrate],0.0168 (inactive)
24,COc1cccc(-c2cc(=O)c3ccccc3o2)c1N,-0.178 (inactive) and 0.3 (inactive) and 1.49 (inactive)
25,CCN1CCCC1CNC(=O)c1cc(S(N)(=O)=O)ccc1OC (stereo not given) [Sulpiride],-1.43 (inactive)
26,CN(C)CCC[C@@]1(c2ccc(F)cc2)OCc2cc(C#N)ccc21 [Escitalopram],0.947 (inactive)
27,CCCCCCCC/C=C\C/C=C\C/C=C\CCCC(=O)O [Mead acid (20:3 n-9)],0.854 (inactive)
28,CO/N=C(\C(=O)N[C@@H]1C(=O)N2C(C(=O)OCOC(=O)C(C)(C)C)=C(/C=C\c3scnc3C)CS[C@H]12)c1csc(N)n1 [Cefditoren Pivoxil],-1.11 (inactive)
29,CC[C@H]1OC(=O)[C@H](C)[C@@H](O[C@H]2C[C@@](C)(OC)[C@@H](O)[C@H](C)O2)[C@H](C)[C@@H](O[C@@H]2O[C@H](C)C[C@H](N(C)C)[C@H]2O)[C@](C)(OC)C[C@@H](C)C(=O)[C@H](C)[C@@H](O)[C@]1(C)O [Clarithromycin],-0.246 (inactive)
30,C[N+](C)(C)CCOC(N)=O [Carbachol (Carbamylcholine ) Chloride],-0.336 (inactive)

# Reference: the supplement of paper PMC9844399
